Measured values from the supplement of paper PMC6089552.
Screen size: about 3,200 compounds; about 300 (9.4%) showed activity. The list comes from a sample in which actives are over-represented; it also holds similar structures and randomly drawn compounds.

Test system: A673/TR/shEF
Experiment: cell viability (LOESS-normalised, relative to median of negative controls) (log2 ratio); higher = more viable cells (less compound effect), active = hit call of the paper (over 3 MAD below the median)
Settings: treatment time: 72 h
Method in brief: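 A673/TR/shEF Ewing sarcoma cells (1,500 per well, 384-well plates) were grown with or without doxycycline to induce EWS-FLI1 shRNA knockdown, starting 24 h before compounds. Library compounds at two or more concentrations, with DMSO controls, were added for three days. Cell viability was read by CellTiter-Glo luminescence on an Envision reader, then LOESS-corrected per plate, divided by the median of negative controls and log2-transformed. Hits were wells at least three median absolute deviations from the median of all screened wells.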

[1] = 0.25 µM, library screen: screen1, EWS-FLI1 expression: high (no doxycycline)
[2] = 0.25 µM, library screen: screen1, EWS-FLI1 expression: low (doxycycline-induced shRNA knockdown)
[3] = 2.5 µM, library screen: screen1, EWS-FLI1 expression: high (no doxycycline)
[4] = 2.5 µM, library screen: screen1, EWS-FLI1 expression: low (doxycycline-induced shRNA knockdown)
[5] = 0.103 µM, library screen: screen3, EWS-FLI1 expression: high (no doxycycline)
[6] = 0.103 µM, library screen: screen3, EWS-FLI1 expression: low (doxycycline-induced shRNA knockdown)
[7] = 0.308 µM, library screen: screen3, EWS-FLI1 expression: high (no doxycycline)
[8] = 0.308 µM, library screen: screen3, EWS-FLI1 expression: low (doxycycline-induced shRNA knockdown)
[9] = 0.926 µM, library screen: screen3, EWS-FLI1 expression: high (no doxycycline)
[10] = 0.926 µM, library screen: screen3, EWS-FLI1 expression: low (doxycycline-induced shRNA knockdown)
[11] = 2.8 µM, library screen: screen3, EWS-FLI1 expression: high (no doxycycline)
[12] = 2.8 µM, library screen: screen3, EWS-FLI1 expression: low (doxycycline-induced shRNA knockdown)
[13] = 8.3 µM, library screen: screen3, EWS-FLI1 expression: high (no doxycycline)
[14] = 8.3 µM, library screen: screen3, EWS-FLI1 expression: low (doxycycline-induced shRNA knockdown)
[15] = 25 µM, library screen: screen3, EWS-FLI1 expression: high (no doxycycline)
[16] = 25 µM, library screen: screen3, EWS-FLI1 expression: low (doxycycline-induced shRNA knockdown)

Measured: cell viability (log2)

CC(=O)O[C@H]1CC[C@@]2(C)C(CC[C@]3(C)C2C(=O)C=C2C4[C@@H](C)[C@H](C)CC[C@]4(C(=O)O)CC[C@]23C)C1(C)C (stereo partly specified)
inactive: [1] 0.0834 | [2] -0.0467 | [3] 0.137 | [4] -0.0143

Cc1nnc(SCC(=O)N2c3cc(C)c(C)cc3-c3c(ssc3=S)C2(C)C)s1
inactive: [1] 0.0437 | [2] 0.1 | [3] 0.106 | [4] 0.371

COc1cc(CN2CCN(Cc3ccccc3Br)CC2)cc(OC)c1OC
inactive: [1] 0.141 | [2] 0.0128 | [3] 0.124 | [4] -0.0338

COCCCN1C(=O)C(=Cc2sccc2C)SC1=S
inactive: [1] 0.112 | [2] 0.0557 | [3] 0.117 | [4] -0.0013

CC1=C(C(=O)Nc2ccccc2Cl)C(c2ccc(F)cc2)NC(=S)N1 (stereo unspecified)
inactive: [1] 0.0751 | [2] -0.00334 | [3] 0.0684 | [4] -0.0806

CC(=O)CCC(=O)O
inactive: [1] 0.109 | [2] -0.0377 | [3] 0.149 | [4] 0.116

Nc1ccccc1C(=O)CC(N)C(=O)O (stereo unspecified)
inactive: [1] 0.119 | [2] 0.0475 | [3] 0.0296 | [4] 0.178

Clc1ccc(COC(Cn2ccnc2)c2ccc(Cl)cc2Cl)c(Cl)c1 (stereo unspecified)
inactive: [5] 0.0363 | [6] 0.054 | [1] 0.11 | [2] -0.0145 | [7] 0.0264 | [8] 0.0988 | [9] 0.0504 | [10] 0.0737 | [3] 0.143 | [4] 0.0636 | [11] 0.00663 | [12] 0.0754 | [13] -0.0261 | [14] 0.0596 | [15] -0.0834 | [16] 0.0583

Clc1ccc(CSC(Cn2ccnc2)c2ccc(Cl)cc2Cl)cc1 (stereo unspecified)
inactive: [1] 0.0547 | [2] -0.0713 | [3] 0.0724 | [4] -0.143

Clc1ccc(COC(Cn2ccnc2)c2ccc(Cl)cc2Cl)cc1 (stereo unspecified)
active: [15] -0.429
inactive: [5] -0.00584 | [6] 0.0214 | [1] 0.00613 | [2] -0.0476 | [7] 0.00202 | [8] -0.00564 | [9] 0.0175 | [10] 0.0368 | [3] 0.0561 | [4] 0.0348 | [11] -0.113 | [12] 0.0131 | [13] -0.0802 | [14] 0.0353 | [16] -0.0458

CSCCC(NC=O)C(=O)NC(CC(C)C)C(=O)NC(Cc1ccccc1)C(=O)O (stereo unspecified)
inactive: [1] 0.0125 | [2] 0.0891 | [3] 0.0974 | [4] 0.0808

Cn1cncc1[C@@](N)(c1ccc(Cl)cc1)c1ccc2c(c1)c(-c1cccc(Cl)c1)cc(=O)n2C
active: [7] -0.29 | [9] -0.324 | [11] -0.403 | [12] -0.128 | [13] -0.472 | [14] -0.135 | [15] -0.511 | [16] -0.303
inactive: [5] -0.139 | [6] -0.0373 | [8] -0.0603 | [10] -0.0604

COc1ccccc1C1NC(=S)NC(C)=C1C(=O)Nc1cccc(Cl)c1 (stereo unspecified)
inactive: [1] 0.0961 | [2] 0.101 | [3] 0.0795 | [4] 0.0861

O=C(O)C(O)C(O)(Cc1ccc(O)cc1)C(=O)O (stereo unspecified)
inactive: [1] 0.147 | [2] 0.0709 | [3] 0.147 | [4] 0.089

C[C@@H]1CC[C@@]2(OC1)O[C@H]1C[C@H]3[C@@H]4CC[C@H]5C[C@@H](O)CC[C@]5(C)[C@H]4C[C@@H](O)[C@]3(C)[C@H]1[C@@H]2C
inactive: [1] 0.0822 | [2] 0.0668 | [3] 0.111 | [4] 0.136

COc1ccccc1C=CC(=O)O
inactive: [1] 0.0113 | [2] -0.0457 | [3] 0.102 | [4] 0.0515

O=C1C=CC(=C(c2ccc(O)cc2)c2ccc(O)cc2)C=C1
inactive: [1] 0.083 | [2] 0.0465 | [3] 0.0975 | [4] 0.0767

CN(C)c1ccc(C(=C2C=CC(=[N+](C)C)C=C2)c2ccc(N(C)C)cc2)cc1
active: [11] -0.295 | [12] -0.547 | [13] -2.54 | [14] -1.19 | [15] -4.26 | [16] -1.87
inactive: [5] 0.0956 | [6] -0.0594 | [1] 0.105 | [2] 0.00922 | [7] 0.0542 | [8] 0.0588 | [9] 0.098 | [10] 0.0226 | [3] 0.0691 | [4] 0.106
